Choline anaer gr: growth inhibitors of anaerobic choline-fed gram-negatives, minimal medium, absorbance | Gram-negative bacterium anaerobic choline minimal medium; hits give low values | calls only | 0.2% of 55,000 active; call rule not given here
Numbers without * were called inactive; i = inactive; + = active, no number. The entries come from a sample that favours hits as a whole.

SMILES	Choline anaer gr
CN1CCN(c2nc3ccccc3nc2Cl)CC1	i
CCCCCCCCCCCCCCCC(=O)OC[C@H](COP(=O)([O-])OCC[N+](C)(C)C)OC(C)=O	i
CN1CCc2cccc(Cl)c2CC1	+
C/C1=C/C(=O)O[C@@H]2C[C@@H](CC[C@H](C)/C=C\CC1)O[C@@](O)([C@@H]1CSC(=O)N1)C2	i
CN1CCC(c2ccc(F)cc2)C(COc2ccc3c(c2)OCO3)C1 (stereo unspecified)	i
C=C1N[C@@H](Cc2ccc3[nH]cc(CCN(C)C)c3c2)CO1	i
O=C(Nc1ccc(F)cc1F)c1cccn(Cc2ccc(Br)cc2)c1=O	i
Cc1ccc(C2c3cccn3-c3ccccc3CN2S(=O)(=O)c2cnn(C(F)F)c2C)cc1 (stereo unspecified)	i
CN1C2CCC1CC(OC(c1ccc(F)cc1)c1ccc(F)cc1)C2 (stereo unspecified)	+
Cc1cccc(N2CCN(C(=O)CCc3nc(C4=CCN(C)CC4)no3)CC2C)c1 (stereo unspecified)	i

Screens: PubChem, ICCB-Longwood Screening Facility, Harvard Medical School
